{
  "source": "the supplement of paper PMC6805474",
  "data": [
    {"tested_on": "Schistosoma mansoni schistosomula (LE)", "test": "XTT viability relative to DMSO control; higher = more viable (less active)", "settings": "72 h; 10 µM", "protocol": "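XTT/PMS was then added for a further 24 h (72 h total) and A450 was read. % viability = (sample - heat-killed control)/(DMSO control - heat-killed control) x 100, from duplicate wells in two independent experiments.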", "units": {"XTT viability": "%"}, "values": [
      {"compound": "CC1(C)OB(O)c2ccc(C3=NOC(c4cc(Cl)c(F)c(Cl)c4)(C(F)(F)F)C3)cc21", "note": "(centres undefined)", "XTT viability": 33.5},
      {"compound": "O=C1O[C@@H](COc2ccon2)CN1c1cc(F)c(C2=CCN(Cc3ccccc3)CC2)c(F)c1", "XTT viability": 72.9},
      {"compound": "O=C1O[C@@H](CO)CN1c1cc(F)c(C2=CCN(Cc3ccccc3)CC2)c(F)c1", "XTT viability": 127},
      {"compound": "Cc1cccc(C(=O)Nc2ccnc(N(C)C3CCN(CC(C)C)CC3)c2)c1", "XTT viability": 125},
      {"compound": "CO/C=C(/C(=O)OC)c1ccccc1Oc1cc(Oc2ccccc2C#N)ncn1", "XTT viability": 79.5},
      {"compound": "CO[C@@H]1CN(c2ccc(C#CC3(O)CN4CCC3CC4)c(Cc3ccccc3)n2)C[C@H]1O", "note": "(some centres undefined)", "XTT viability": 90.7},
      {"compound": "Nc1c2c(nc3sc4c(c13)CCCC4)CCCC2", "XTT viability": 89.4},
      {"compound": "CO/N=C(\\C(=O)OC)c1ccccc1CO/N=C(\\C)c1cccc(C(F)(F)F)c1", "XTT viability": 109},
      {"compound": "CC1COC(Cn2cncn2)(c2ccc(Oc3ccc(Cl)cc3)cc2Cl)O1", "note": "(centres undefined)", "XTT viability": 47.3},
      {"compound": "CCc1nn(C)c(C(=O)NCc2ccc(Oc3ccc(C)cc3)cc2)c1Cl", "XTT viability": 72.8},
      {"compound": "Cc1nn(Cc2ccccc2)c(Cl)c1C(=O)NC1CCCCCC1", "XTT viability": 87.9},
      {"compound": "CC(C)(C)C(O)C(Oc1ccc(-c2ccccc2)cc1)n1cncn1", "note": "(centres undefined)", "XTT viability": 106},
      {"compound": "Cc1cc(C2=NOC(c3cc(Cl)c(F)c(Cl)c3)(C(F)(F)F)C2)ccc1C(=O)NCc1ccc2c(c1)C(C)(C)OB2O", "note": "(centres undefined)", "XTT viability": 23.2},
      {"compound": "Cc1nn(C)c(C)c1NS(=O)(=O)c1c(Cl)cc(-c2ccnc(N3CCNCC3)c2)cc1Cl", "XTT viability": 121}
    ]}
  ]
}
